D3 antag = qHTS of D3 Dopamine Receptor Antagonist: qHTS | D(3) dopamine receptor (Homo sapiens), P35462 | D3R cells, DiscoveRx beta-arrestin luminescence, antagonist mode; hits give low values | max response, negative = inhibition, % | 360,000 compounds, 2.5% hits; in the data active means max response below about -50%; inconclusive means no clear call, values can overlap the other calls; further: on the % scale 0 is the no-effect control and ±100 the full control effect
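Cells plated overnight at 1500 cells/well, then exposed to library compounds with dopamine controls for 90 minutes at 37 degrees C. DiscoveRx reagent added for 30–60 minutes at room temperature; luminescence read, quantitative HTS format.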
ClpP mod = qHTS Assay for Activators of ClpP. purified B. subtilis ClpP, FRET peptide cleavage, 20 min. ATP-dependent Clp protease proteolytic subunit (Bacillus subtilis (strain 168)), P80244. 340,000 compounds, 1.9% hits. AID 651965, 2013. Potency, µM (titrated, usually from 57.5 µM), for inactives: at the highest dose activity change, negative = active; active means well fitted falling curve with a large enough effect; inconclusive means small, poorly fitted or top-dose-only effect; inactive means no such curve, though single readings can be large or run the other way; further: potency means the concentration at half of the fitted maximal effect; the source files actives as falling curves though it sought activators and does not explain the sign; nearly all actives have a fitted effect of over 65% in size
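Purified B. subtilis ClpP, 10 microg/mL final in Tris/HCl pH8 with KCl, BSA, glycerol and Tween-20, cleaved an Abz/nitrotyrosine-quenched decapeptide. Fluorescence (ex 320, em 430) was read at 0 and 20 min at room temperature. Delta was normalized to 5.8 microM ADEP and DMSO/no-enzyme controls.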
IL1B secr inh = qHTS for Inhibitors of Inflammasome Signaling: IL-1-beta AlphaLISA Primary Screen; AID 743279, 2014; activity change, % at 57.5 µM; THP-1 LPS/ATP IL-1B secretion, AlphaLISA, 16 h; hits give low values; 360,000 compounds, 4.7% hits; in the data active means activity change below about -50%; inconclusive means mostly about -30% to -49%; further: on the % scale 0 is the no-effect control and ±100 the full control effect
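Secreted IL-1B measured by AlphaLISA bead assay after 16 h compound exposure of THP-1 cells; compounds (final up to 57.5 uM) added 1 h before LPS (250 ng/mL) and ATP (1.25 mM) stimulation; lower signal means less secretion.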
TDP1 cell CPT = qHTS for Inhibitors of human tyrosyl-DNA phosphodiesterase 1 (TDP1): qHTS in cells in presence of CPT | Potency, µM (series often up to 46.2 µM), without a hit: at the top dose activity change, negative = growth inhibition, actives largely listed as inhibitors | chicken DT40 Tdp1-/-;hTDP1 cells + 20 nM CPT, ATP luminescence, 48 h | AID 686979, 2013 | 420,000 compounds, 12% hits; further: potency means the concentration at half of the fitted maximal effect; on the % scale 0 is the no-effect control and ±100 the full control effect; nearly all actives have a fitted effect of over 55% in size
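Cell growth measured by CellTiter-Glo luminescence after a minimum 48 h, 37 C compound exposure with 20 nM CPT in Tdp1-knockout DT40 cells stably expressing hTDP1, seeded 400/well; qHTS titration format.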
TDP1 cell noCPT = qHTS for Inhibitors of human tyrosyl-DNA phosphodiesterase 1 (TDP1): qHTS in cells in absence of CPT. DT40 Tdp1-/- hTDP1 cells, no CPT, ATP luminescence, 48 h. 420,000 compounds, 15% hits. Potency, µM (series often up to 46.2 µM), for inactives: top-dose activity change, negative = growth inhibition, most hits filed as inhibitors; further: potency means the concentration at half of the fitted maximal effect; on the % scale 0 is the no-effect control and ±100 the full control effect; nearly all actives have a fitted effect of over 55% in size
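Seeded 400 DT40-hTDP1 cells/well (vehicle DMSO, no 20 nM CPT); pinned compounds; ≥48 hr at 37 °C; CellTiter-Glo luminescence as viability measure.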
D3 ag = qHTS of D3 Dopamine Receptor Agonist: qHTS | D(3) dopamine receptor (Homo sapiens), P35462 | D3R DiscoveRx beta-arrestin cells, luminescence, 90 min | max activation, % | 410,000 compounds, 0.58% hits | AID 652048, 2013; in the data active means max activation above about 30%; further: 0% is about no effect
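Agonist-mode cell screen: cells plated at 1500/well and incubated overnight at 37 °C, then exposed to library compounds for 90 min at 37 °C. Detection reagent was added for 30–60 min at room temperature, and luminescence was read.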
The depositor's hits bear a star; ? = inconclusive; . = no result given; ! = repeats disagree; [ ] = another dose, or the depositor's remark. In the library only some 21% were active in any assay of this set; here they are far more common. Unless noted, the call rests on the fitted dose curve; in most records, active means well fitted inhibition curve with a large enough effect; inconclusive means small, poorly fitted or top-dose-only effect; inactive means flat fitted curve, though single readings scatter.

SMILES	D3 antag	ClpP mod	IL1B secr inh	TDP1 cell CPT	TDP1 cell noCPT	D3 ag
COc1cc2c(cc1OC)C(=O)CCC2	-20.6	28.2µM*	0.0	14.6µM*	16.4µM*	-12.1
Nc1ccc2nc(-c3ccc(N)c(Cl)c3)[nH]c2c1	-24.4	3.55µM*	?	6.51µM*	8.2µM*	0.0
Cc1cccc(CNC(=O)c2cnn(-c3nccc(-c4cccs4)n3)c2C(C)C)n1	.	.	.	-4.4%[9.04 µM]	?	.
CC(C)(C)c1ccc(C(=O)Nc2nnc(C3=COCCO3)o2)cc1	-71.2*	-0.3%	-1.4	13µM*	16.4µM*	-14.4
COc1ccc(OC)c(NC(=O)c2cccc3c2C(=O)N(C2CCCCC2)C3)c1	22.3	-1.8%	-7.4	?	16.4µM*!	6.7
Cc1cc(C)c2sc(N(CCCN(C)C)C(=O)c3ccc(S(=O)(=O)N(C)Cc4ccccc4)cc3)nc2c1	-16.1	-3.6%	-110.2*	?	?	3.7
O=C(NNS(=O)(=O)c1ccc(F)cc1)c1cc(Cl)ccc1O	16.8	-13.1%	1.0	-17.4%	?	17.8
CSc1nc(NC2CCCC2)c([N+](=O)[O-])c(NC2CCCC2)n1	.	.	.	2.8%	-5.3%	.
O=C(Nc1ccccc1)N1CCN(C(=O)c2nsc3ccccc23)CC1	.	-1.0%	.	-7.1%	-21.4%	-2.4
COC(=O)c1scc(S(=O)(=O)C(C)C)c1N/N=C(\C#N)C(=O)c1ccc(Cl)cc1	1.9	-9.3%	-8.3	?	23.1µM*	-1.7
COc1cccc2cc(-c3nc(Nc4cccc(C)c4)sc3C)c(=O)oc12	.	0.8%	.	?	?	80.3*
CC(C)=CCC12Oc3cc(O)ccc3C1(O)Oc1cc3c(c(O)c1C2=O)C=CC(C)(C)O3 (configuration not stated)	?	6.6%	-1.2	25.9µM*	?	-32.6
COc1ccccc1-c1nc2c(c(SCC(=O)Nc3ccc(C)c(C)c3)n1)Cc1c(CO)cnc(C)c1O2	.	4.9%	.	16.4µM*	9.2µM*	4.4
O=C(NCC(=O)N1CCN(Cc2ccc3c(c2)OCO3)CC1)c1ccccc1F	3.8	.	13.7	31.5%	-1.2%	7.8
CC(C)CNC(=O)C1Nc2ccc(OC(F)(F)F)cc2C2C=CCC12 (configuration not stated)	1.8	-6.4%	-6.4	?	13µM*	0.3
COc1ccccc1NC(=O)CSC1=Nc2ccccc2C2=NC(CCC(=O)NCCc3ccccc3)C(=O)N12 (configuration not stated)	.	-1.1%	.	?	23.1µM*	3.1
Cc1ccc(S(=O)(=O)Cc2nc(-c3ccc(C(=O)NCc4ccccc4)cc3)oc2C)cc1	.	4.5%	.	?	?	-18.0
Cc1ccccc1OCCSc1nnc(-c2ccc([N+](=O)[O-])cc2)o1	.	2.8%	.	-25.5%	-16.6%	-15.7
Cc1ccc(OCCn2ccnc2)c([N+](=O)[O-])c1	7.6	-1.3%	0.0	-18.2%	-1.3%	-2.5
CC(C)(C)c1cc(NC(=O)c2ccc(OC3CCCC3)cc2)no1	9.3	-1.4%	-8.2	?	?	34.7*
COC(=O)[C@@]1(Cc2ccc(F)cc2)[C@H]2c3cc(C(=O)N4CCCC4)n(CCc4ccccn4)c3C[C@H]2CN1C(=O)c1ccccc1	18.5	3.5%	-22.9	?	-8.7%	-2.2
CC(C)CCCC(C)NC(C)C (configuration not stated)	.	.	.	21.0%	-3.7%	0.4
CC1(C)N=C(SCC(=O)Nc2ccc(Cl)cc2)C(c2ccccc2)=N1	19.8	0.1%	-87.1*	?	?	-2.3
CC(C)=C1SC(N2CCN(c3cccc(Cl)c3)CC2)=NC1=O	5.7	0.7%	-58.9*	?	?	3.2
COc1ccc(NC(=O)c2ccc(Br)o2)cc1	-8.7	-0.5%	-9.3	?	?	8.7
SMILES	D3 antag	ClpP mod	IL1B secr inh	TDP1 cell CPT	TDP1 cell noCPT	D3 ag
COc1ccccc1N1CCN(c2ncnc3c2nnn3C)CC1	.	0.6%	.	?	?	-17.2
N/C(=N\OC(=O)c1ccc(Cl)c([N+](=O)[O-])c1)c1ccccc1	-65.3*	0.7%	-6.3	-11.6%	?	1.7
CCOc1ccc(CCNC(=O)CCOc2cc(C)ccc2C)cc1OCC	11.9	.	-5.1	?	18.4µM*	6.3
COc1cc(NC(=O)c2cccnc2Sc2ccc(Cl)cc2)cc(OC)c1OC	0.0	62.2%	1.3	?	?	-5.8
CC(=O)c1ccc(NC(=O)Nc2nnc(N3CCCC(C)C3)s2)cc1 (configuration not stated)	.	-3.2%	.	6.51µM*	18.4µM*	4.2
C/C(=N\NC(=O)c1ccccc1)c1c(C)[nH]n(-c2ccccc2)c1=O	17.0	.	102.5	0.146µM*	0.411µM*	-0.7
CNC(=O)Nc1ccccc1F	5.5	1.7%	-3.3	-3.8%	-5.5%	0.6
Oc1c(C=Nc2cccnc2)sc2ccccc12	-65.2*	-11.4%	18.9	-18.6%	-23.2%	-3.7
CSc1ccccc1C(=O)NCC1Cc2cc(F)cc(-c3cnccn3)c2O1 (configuration not stated)	.	.	.	20.6µM*	?	.
COc1ccc(Br)cc1CNC(=O)CCSCc1ccc(Cl)cc1	.	-0.2%	.	?	25.9µM*	4.9
Cc1nc(N2CCN(C)CC2)c2sc(=S)n(-c3ccccc3)c2n1	-13.6	-2.1%	-16.0	?	?	-5.8
COc1ccc(C(=O)n2cc(C(C)=O)c3ccccc32)cc1	-12.9	0.7%	-4.6	10.3µM*	14.6µM*	-8.3
O=C(O)CCC(NC(=O)c1cncc(O)c1)C(=O)O (configuration not stated)	11.2	25.1µM*	20.6	-1.8%	1.6%	2.3
Cc1cc(C)c(S(=O)(=O)Nc2cccc(C(=O)O)c2)cc1S(=O)(=O)Nc1cccc(C(=O)O)c1	4.9	0.4%	14.2	-0.2%	10.9%	-1.2
O=C(CCNS(=O)(=O)c1ccc(Cl)cc1)N1CCN(c2ncccn2)CC1	9.1	-7.5%	2.2	6.5%	2.9%	8.7
O=[N+]([O-])c1cc(-c2csc(NC(CO)c3nc4ccccc4n3CCOCCO)n2)ccc1Cl (configuration not stated)	12.1	1.2%	0.0	?	18.4µM*	11.9
Cc1cnc2c(C)cccc2c1C	.	-12.3%	.	-128.8%	0.224µM*	.

High-throughput results deposited in PubChem by National Center for Advancing Translational Sciences (NCATS).
